# Results: PMC4336329 (PLoS ONE, 2015)
# About 14,000 (4.5%) of roughly 310,000 compounds showed an effect of 50% or more. The effect is printed as a negative number. The sample as a whole holds a higher share of strong results than the screen did.
# Molecular target: human ether-à-go-go-related gene (hERG) potassium channel (human, UniProt Q12809)
# Experiment: primary screen, population patch clamp on CHO cells stably expressing hERG; higher = less effect of the substance
# 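Note: peak tail current of the secondary pulse compared with the same well before compound.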
# Sequence of human ether-à-go-go-related gene (hERG) potassium channel (Q12809 whole entry, looked up): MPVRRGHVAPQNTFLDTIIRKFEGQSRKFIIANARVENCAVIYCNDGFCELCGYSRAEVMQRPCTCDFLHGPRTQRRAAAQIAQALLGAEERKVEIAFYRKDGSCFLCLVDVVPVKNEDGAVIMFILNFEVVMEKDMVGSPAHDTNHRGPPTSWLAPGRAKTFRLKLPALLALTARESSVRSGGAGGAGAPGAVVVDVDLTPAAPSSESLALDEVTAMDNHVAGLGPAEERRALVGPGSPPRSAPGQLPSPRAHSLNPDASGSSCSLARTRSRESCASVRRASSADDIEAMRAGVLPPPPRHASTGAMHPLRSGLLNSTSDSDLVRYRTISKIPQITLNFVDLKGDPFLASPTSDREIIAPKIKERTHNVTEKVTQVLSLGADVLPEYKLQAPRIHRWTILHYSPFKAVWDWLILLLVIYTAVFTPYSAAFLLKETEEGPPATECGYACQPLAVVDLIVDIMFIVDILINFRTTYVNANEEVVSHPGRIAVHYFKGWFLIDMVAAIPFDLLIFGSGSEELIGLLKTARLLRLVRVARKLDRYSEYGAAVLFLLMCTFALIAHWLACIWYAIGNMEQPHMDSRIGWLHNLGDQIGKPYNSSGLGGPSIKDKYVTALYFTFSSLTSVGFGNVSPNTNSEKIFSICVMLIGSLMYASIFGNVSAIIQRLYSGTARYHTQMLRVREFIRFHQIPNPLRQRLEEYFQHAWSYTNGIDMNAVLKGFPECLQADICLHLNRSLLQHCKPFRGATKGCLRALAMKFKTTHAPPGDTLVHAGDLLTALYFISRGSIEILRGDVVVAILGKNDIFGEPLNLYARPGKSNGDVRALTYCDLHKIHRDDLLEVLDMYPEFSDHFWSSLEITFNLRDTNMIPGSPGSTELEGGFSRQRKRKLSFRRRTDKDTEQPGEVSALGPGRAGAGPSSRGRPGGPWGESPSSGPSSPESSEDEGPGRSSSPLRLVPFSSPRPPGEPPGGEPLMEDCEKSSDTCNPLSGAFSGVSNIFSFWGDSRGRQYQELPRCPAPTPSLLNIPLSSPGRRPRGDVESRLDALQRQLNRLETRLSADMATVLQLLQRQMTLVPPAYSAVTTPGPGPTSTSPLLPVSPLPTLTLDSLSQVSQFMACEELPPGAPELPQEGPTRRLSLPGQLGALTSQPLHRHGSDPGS
row,SMILES,"hERG current change (%, negative = inhibition) at 10uM [%]"
1,CSc1nc(Cc2ccc(Cl)cc2)nc2ccccc12,-16.7
2,Cc1ccc(NC(=O)CC2SC(=NCC3CCCO3)NC2=O)cc1Cl (stereo not drawn),-3.57
3,CCOC(=O)C1=C(C)Nc2ccccc2N/C1=N\S(=O)(=O)c1cccc(Cl)c1,0.773
4,O=c1[nH]c(NCCO)nc2c1C1(CCCCC1)Cc1ccccc1-2,7.03
5,COC(=O)c1ccc(S(=O)(=O)N2CCC(c3nc4ccccc4o3)CC2)cc1,1.99
6,O=C(Cc1cccs1)N1CCCC(c2nc3c(nnn3Cc3ccc(F)cc3)c(=O)[nH]2)C1 (stereo not drawn),-35.1
7,Cc1c(C(=O)NCC2CCCO2)oc2ccc3c(c12)C(=O)CC(C)(C)O3 (stereo not drawn),2.71
8,CN1C(C(=O)NCc2ccc(OC(F)(F)F)cc2)CC2Cn3c(nc4cc5ccccc5cc43)C21 (stereo not drawn),-69.4
9,O=C(Cc1ccc(S(=O)(=O)N2CCOCC2)s1)N1CCN(c2ccc(C(F)(F)F)cc2[N+](=O)[O-])CC1,-54.8
10,O=C(Nc1ccccc1)OCCOc1ccccc1,-17.8
11,Cn1cnnc1Sc1cc(N2CCN(S(=O)(=O)c3ccc(Cl)c(Cl)c3)CC2)ccc1[N+](=O)[O-],-10.6
12,O=S(=O)(c1cccc(COc2ccc(Cl)cc2Cl)c1)N1CCOCC1,3.46
13,CC(C#N)(NC(=O)CN1CCN(S(=O)(=O)c2ccccc2Cl)CC1)C1CC1 (stereo not drawn),5.18
14,Cc1ccc(-n2nc(C(=O)N3CCOCC3)cc2-c2ccc(Cl)cc2)cc1,-83.3
15,O=C(COC(=O)c1cc([N+](=O)[O-])ccc1N1CCOCC1)NCc1ccc(F)cc1,-53.7
16,COc1ccc(NC(=S)NCc2ccc3c(c2)cc(C)n3C)cc1,5.5
17,COc1ccccc1Oc1ccccc1C(=O)O,0.941
18,COc1ccc(OCC(=O)Nc2ccc3c(c2)OCO3)cc1,-0.489
19,Cc1cc(C(=O)Nc2cccnc2)on1,-3.6
20,CS(=O)(=O)Nc1ccc(C(=O)Nc2ccc(S(=O)(=O)N3CCCC3)cc2)cc1,-13.7
21,Cc1ccccc1C(=O)c1cccn1CC(=O)NCCCN1CC(C)CC(C)C1 (stereo not drawn),-72.1
22,Clc1ccc(CN2CCCCCC2)cc1Cl,-7.66

row,SMILES,"hERG current change (%, negative = inhibition) at 10uM [%]"
1,CCc1ccccc1Nc1cc(C(=O)NCc2ccccn2)c2ccccc2n1,-57.8
2,CC(C)c1nnc(NC(=O)c2cc3ccccc3o2)s1,11.1
3,Cc1ccc(C2CC(=O)C(C=NCCN3CCN(C(=O)Cc4ccccc4)CC3)=C(O)C2)cc1 (stereo not drawn),-42.8
4,CC1CCCN(Cc2nc3c(c(=O)n(C)c(=O)n3C)n2CC(=O)c2ccccc2)C1 (stereo not drawn),-8.71
5,Cc1ccc(N(CCCCN2C(=O)c3ccccc3C2=O)C(=O)c2cccs2)cc1,-67.3
6,CCCCOc1ccc(C(=O)NCC(=O)NC2CCN(Cc3ccccc3)CC2)cc1,-25.6
7,COc1cc(OC)cc(-c2nc3ccccc3c(=O)n2OC(=O)c2ccccc2C)c1,10.6
8,COc1cc2ccccc2cc1C(=O)N1CCN(c2ccccc2O)CC1,-59.7
9,CC1(C)CC(CC(=O)NC(=S)Nc2ccc([N+](=O)[O-])cc2)C(=O)O1 (stereo not drawn),-21.2
10,Fc1ccccc1N1CCN(Cc2c(F)cccc2F)CC1,7.89
11,O=C(CCCCCNC(=S)Nc1ccc(Cl)cc1)C[N+](=O)[O-],12.9
12,CCN(CC)CCCNC(=O)CNC(=O)c1nn(-c2ccc(OC)cc2)c(=O)c2ccccc12,23.8
13,O=C(O)CCC(=O)N1CCN(Cc2ccc3c(c2)OCO3)CC1,11.6
14,CC1CCN(CCCOc2ccc(Br)cc2Cl)CC1,-72.8
15,CCOC(=O)c1c(-n2c(C)cc(/C=C3/C(=O)NC(=O)N(CC)C3=O)c2C)sc2c1CCCC2,2.36
16,O=S(=O)(c1ccc(F)cc1)N1CCN(CC(O)COCc2cccs2)CC1 (stereo not drawn),-18.5
17,CCN(CC)CC(=O)c1c[nH]c2ccc(OC)cc12,-22.9
18,CC(C)CCN1CCC(n2nccc2NC(=O)C2CCOC2)CC1 (stereo not drawn),15.3
19,CCOC(=O)C1=C(CN2CCc3ccccc32)NC(=O)NC1c1cccc([N+](=O)[O-])c1 (stereo not drawn),-7.46
20,CC1(C)CC(N2CCOCC2)=CC(=[N+]2CCOCC2)C1.[I-],8.01
21,CCCCn1c(C)c(C(=O)O)c2cc(OC)ccc21,1.59
22,O=c1c2cc(NC(=S)N3CCCCC3)ccc2nc2n1CCCCC2,-55.7

row,SMILES,"hERG current change (%, negative = inhibition) at 10uM [%]"
1,Cc1ccc(-c2cccc(C(=O)NCc3ccccc3)n2)c2ccccc12,17.8
2,Nc1ccc(C(=O)Nc2ccccc2C(=O)O)cc1,10.2
3,Cc1cccc(OCC(=O)Nc2ccc3c(c2)nc(CN2CCCCC2)n3C)c1.Cl,-25.3
4,Br.CCCCn1c(=N)n(CC(=O)c2ccc(OC)cc2)c2ccccc21,-73.6
5,O=C(NCc1cccnc1)NC(=O)c1ccc(Cl)cc1,3.09
6,COC(=O)C1=C(C)N(c2cccc3ccccc23)C(=O)C1,-6.64
7,O=C(CCN1CCN(c2ccccc2)CC1)Nc1ccccc1,-22.9
8,CCN(CC)CCCNC(=O)c1cn(C)c2ccc(S(=O)(=O)N(C)C3CCCCC3)cc2c1=O,-24.8
9,COc1ccc(-c2csc(NC(=O)Cc3ccccc3F)n2)cc1OC,2.29
10,Nc1ccc(C2(c3ccc(N)cc3)OC(=O)c3ccccc32)cc1,-6.43
11,Cc1cc(NC(=O)CSc2nnc(-c3ccco3)n2Cc2ccco2)no1,-24.7
12,O=c1[nH]c2ccccc2nc1CCc1ccccc1,35.5
13,CCc1cc(C(=O)Nc2cc(Cl)ccc2N2CCN(C)CC2)sc1C,3.43
14,Cc1ccc2c(c1)-c1c(cnn1CC(=O)N(Cc1ccco1)C1CCCCC1)CO2,-13
15,Cc1cc(C)n2nc(C(=O)OCCOc3ccc(Br)cc3)nc2n1,-55.3
16,OC1CCN(C(c2ccc3ncccc3c2)c2nnnn2C2CCCCC2)CC1 (stereo not drawn),-31.8
17,Cc1ccc(-n2cc(CNCCCN3CCCC3=O)c(-c3ccc(F)cc3)n2)cc1,-72.1
18,O=C(CCC(=O)c1cccs1)OCC(=O)N1CCN(C(=O)c2ccco2)CC1,-2.34
19,O=S(N1CCCCC1)C12CC3CC(CC(C3)C1)C2 (stereo not drawn),-6.95
20,COCCCn1c(Cc2csc(Nc3ccc(F)cc3)n2)nnc1SCC(N)=O,-5.91
21,O=C(O)c1cccc(S(=O)(=O)N2CCCC(c3nc4c(nnn4Cc4ccc(F)cc4)c(=O)[nH]3)C2)c1 (stereo not drawn),-15.3
22,CCC(C)(C)n1nnnc1C(c1cc2ccc(C)cc2[nH]c1=O)N(Cc1cccnc1)Cc1ccco1 (stereo not drawn),-60.6

row,SMILES,"hERG current change (%, negative = inhibition) at 10uM [%]"
1,COc1ccc(C2=NOC(Cn3nc(C(=O)NCc4ccc5c(c4)OCO5)cc3-c3ccccc3)C2)cc1 (stereo not drawn),-17.4
2,Cc1[nH]c(C)c(S(=O)(=O)N2CCN(c3ccccc3)CC2)c1C(=O)N1CCCC1,-10.4
3,CN(Cc1nccs1)C(=O)C1CCC(=O)N(CCc2ccc(Cl)cc2)C1 (stereo not drawn),-81.5
4,Cc1ccccc1C(=O)NC(=S)Nc1ccccc1C(=O)O,15.5
5,CCc1c(C)nc2ncnn2c1Nc1ccc(C)cc1,-5.65
6,O=C(CN1C(=O)c2ccccc2S1(=O)=O)c1ccc(OC(F)F)cc1,-23
7,O=C(Nc1ccccc1)c1ccc(NCCN2C(=O)CCC2=O)c([N+](=O)[O-])c1,10.9
8,COc1ccc(Cl)cc1NC(=S)NCc1cccnc1,-15.3
9,CCOC(=O)c1c(C)sc2c1N(C(=O)CCl)c1cc(Cl)ccc1S2,-3.3
10,COc1ccc(N(CC(=O)NCc2ccncc2)S(=O)(=O)c2ccc(C)c([N+](=O)[O-])c2)cc1,-50.9
11,Cc1ccccc1CC1(CO)CCCN(Cc2ccccc2Cl)C1 (stereo not drawn),-25.6
12,COc1ccc(CN(CC2CCCO2)C(=O)CN2C(=O)COc3ccccc32)cc1OC (stereo not drawn),-15.8
13,CC(=O)N1CCC2(CC1)C(C#N)=C(N)Oc1n[nH]c(C)c12,15.5
14,O=C(Nc1ccc(C(=O)O)cc1)/C(=C\c1ccc([N+](=O)[O-])cc1)NC(=O)c1ccc(Br)cc1,7.58
15,CCOC(=O)c1oc2cccc(O)c2c1CN1CCOCC1.Cl,-17.1
16,CCCCOc1ccc(C(=O)Nc2cc(C)c(OCC(=O)N3CCOCC3)c(C)c2)cc1,-24.8
17,COc1cc(CN(C)Cc2cc(=O)oc3cc(C)c(Cl)cc23)ccc1OC(F)F,12
18,CCOC(=O)c1cc(-c2ccccc2)n(CCC(=O)NC(C)CC)c1C (stereo not drawn),-12.5
19,CCOc1ccc(-c2cc(CCCC(=O)NCc3cccnc3)no2)cc1,-35
20,Cc1nc2ccn(Cc3ccccc3)c(=O)c2cc1C(=O)N1CCN(c2ccc(F)cc2)CC1,-78.5
21,CC1CCCC(NCC(O)COC(c2ccc(F)cc2)c2ccc(F)cc2)C1C (stereo not drawn),-71.6
